Only some compounds are listed: those with a hit (about 8.3% of all), similar ones and a draw of the others.
MCF10A rereplic – induces DNA re-replication in MCF 10a normal breast cells. MCF 10A DNA re-replication, Hoechst nuclear intensity, 48 h. Potency, µM (series often up to 46.1 µM), inactives show at the top dose activity, positive = re-replication, most hits filed as activators. hit rate 2.9% among 350,000; also: potency is read from the fitted curve at half-maximal effect; % of control where 0% means no effect; nearly all actives have a fitted effect of over 50% in size
RORgamma inh – ROR gamma (mouse) transcription inhibition; Drosophila S2 Gal4-RORgamma UAS-luciferase reporter, 20 h; Potency, µM (top dose mostly 53.6 µM), for inactives: top-dose activity change, negative = inhibition, hits mostly inhibitors; hit rate 5.4% among 310,000; AID 2551; also: potency is read from the fitted curve at half-maximal effect; % is scaled to controls: 0 for no effect and ±100 for the full control effect; nearly all actives have a fitted effect of over 60% in size
Target sequence (P51450 whole entry, looked up, the tested form may be a part): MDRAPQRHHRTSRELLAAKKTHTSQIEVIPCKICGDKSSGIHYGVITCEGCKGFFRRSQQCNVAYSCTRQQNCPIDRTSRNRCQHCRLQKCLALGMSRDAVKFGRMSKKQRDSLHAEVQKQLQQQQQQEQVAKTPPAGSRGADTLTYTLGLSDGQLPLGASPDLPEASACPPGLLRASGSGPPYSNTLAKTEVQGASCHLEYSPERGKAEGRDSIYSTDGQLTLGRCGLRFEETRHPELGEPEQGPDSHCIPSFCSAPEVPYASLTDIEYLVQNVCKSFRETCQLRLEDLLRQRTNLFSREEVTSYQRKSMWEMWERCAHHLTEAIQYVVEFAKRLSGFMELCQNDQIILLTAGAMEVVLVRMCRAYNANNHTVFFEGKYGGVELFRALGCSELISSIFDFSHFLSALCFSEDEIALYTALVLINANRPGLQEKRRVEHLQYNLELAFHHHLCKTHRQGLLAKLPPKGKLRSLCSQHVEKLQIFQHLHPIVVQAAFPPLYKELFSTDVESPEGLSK
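Stably transfected Drosophila Schneider cells are the test system, with ROR gamma fused to Gal4 and luciferase under UAS control; luminescence is read after 20 hr of 700 uM copper sulfate induction at ambient temperature.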
BCR signal inh – blocks chronic active B-cell receptor signaling | AID 493014 | Potency, µM (series often up to 46.1 µM), for the others: top-dose activity change, negative = inhibition, hits mostly inhibitors | ABC-DLBCL IkBa-CBG/CBR reporter, luminescence ratio, 4 h | hit rate 0.05% among 340,000; active = well fitted inhibition curve with a large enough effect in the signal ratio, with a control signal flat, not every such curve was filed as active; inconclusive = small, poorly fitted or top-dose-only effect, or effect the other way, or a change in a side signal; the % refers to the signal ratio;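 also: potency is read from the fitted curve at half-maximal effect; plate controls were basal doxycycline-induced cells for no effect and cells given 10 µM MG132 for full effect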
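Doxycycline induced both beetle luciferases in TMD8 lymphoma cells; IKK-driven degradation limits the IkappaBalpha-fused green signal, while red luminescence normalises for cell number and nonspecific effects. Compounds tested up to 46 uM, 4 hrs.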
Giardia killer – Giardia lamblia killing; Giardia lamblia trophozoite viability; activity change, % at 7.66 µM, hits read low; hit rate 0.15% among 340,000; AID 540267; in the data active = activity change below about -80%; inconclusive = between about -30% and that limit;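 also: parasites exposed to compound for two days anaerobically before the ATP read; % is scaled to controls: 0 for no effect and ±100 for the full control effect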
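Each well holds 100 Giardia trophozoites and compound. After two days (48 hrs) at 37 deg C in anaerobic conditions, ATP is quantified by luminescence.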
VP16 counter – inhibits Gal4-VP16 luciferase reporter, ROR gamma counter-screen; hit rate 3.5% among 310,000; Drosophila S2 Gal4-VP16 UAS-luciferase, luminescence, 20 h; Potency, µM (titrated, usually from 53.6 µM), for the others: at the top dose activity, negative = inhibition, most hits filed as inhibitors;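 also: Gal4-VP16 expression switched on by copper sulfate through the metallothionein promoter; potency is read from the fitted curve at half-maximal effect; % is scaled to controls: 0 for no effect and ±100 for the full control effect; nearly all actives have a fitted effect of over 50% in size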
SW480 rereplic – induces DNA re-replication in SW480 colon adenocarcinoma cells | SW480 DNA re-replication, Hoechst DNA content imaging, 48 h | Potency, µM (series often up to 46.1 µM), inactives show at the top dose re-replication activation, hits mostly activators | hit rate 1.8% among 340,000 | AID 624297; also: potency is read from the fitted curve at half-maximal effect; % of control where 0% means no effect; nearly all actives have a fitted effect of over 55% in size
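Per well, 250 cells were exposed to pinned compound for 48 hr. Nuclear DNA was visualised with Hoechst (40 min, 37 C) and total object intensity recorded by fluorescence scanning.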
* hit, by the source's call; ? = inconclusive; · = no result shown; ! = a repeat was not active; [ ] = another dose, or the depositor's remark. Unless noted, calls follow the shape of the dose curve; as a rule, active = well fitted curve in the direction sought with a large enough effect; inconclusive = small, poorly fitted or top-dose-only effect, or another doubt; inactive = no such curve, though single readings can be large; an effect the other way counts as inactive or inconclusive.

SMILES | MCF10A rereplic | RORgamma inh | BCR signal inh | Giardia killer | VP16 counter | SW480 rereplic
O=C(NC(=S)N1CCN(c2ccccc2)CC1)c1ccc(S(=O)(=O)N2CCOCC2)cc1 | -0.5% | 0.708µM* | 0.3% | -2.2 | 0.631µM* | ?
S=C1NCN(Cc2cccnc2)CN1c1cccc(Cl)c1 | -2.7% | -12.3% | 0.1% | 5.4 | 2.8% | -15.0%
CC(C(=O)Nc1cccnc1)n1cc([N+](=O)[O-])cn1 (stereo not drawn) | -3.9% | 4.0% | 10.6% | -18.7 | -1.3% | 0.5%
Cc1ccccc1OCC(=O)N/N=C/c1cn(Cc2ccccc2)c2ccccc12 | ? | 17.8µM* | -13.4% | -1.5 | ? | -0.6%
Cc1c(C(=O)Nc2nonc2-c2ccc(F)cc2)oc2ccc(F)cc12 | -0.7% | 8.91µM* | ? | -6.2 | ? | 5.2%
Cc1cc(=O)oc2cc(OCC(=O)OCC(=O)NC3CC3)ccc12 | -0.2% | -11.0% | -11.6% | 8.9 | 11.1% | 15.1%
CCCCOc1ccc(NC(=O)CCSc2nccn2C)cc1 | 0.3% | -27.3% | -0.3% | 13.6 | 18.1% | -3.8%
COCCCNC(=S)Nc1ccc(N2CCCCC2)cc1 | 8.4% | 17.8µM* | 0.1% | 0.3 | ? | 18.1%
Cc1nc(C(=O)NNC(=O)c2ccc(Cl)cc2)cs1 | ? | 3.98µM* | ? | -7.8 | ? | 0.8%
O=C(CCCCCNC(=O)N1CCn2c1nc1ccccc12)N[C@H](C(=O)O)c1ccccc1 | -1.1% | -12.3% | -6.4% | 10.7 | -0.2% | 0.3%
COc1ccc(C(=O)NN)cc1 | 0.0% | ? | ? | 38.7 | -11.5% | -21.6%
OCCN(CCO)c1nc(N2CCCCC2)c2nc(N(CCO)CCO)nc(N3CCCCC3)c2n1 | 6.99µM* | ? | ? | -7.2 | -13.6% | 11.6µM*!
CC(=O)c1c(C)n(CC(=O)NCc2ccco2)c2ccccc12 | 11.2% | 30.3% | -10.4% | 5.9 | -3.5% | -4.6%
Cn1nc(-c2ccccc2)c(CO)c1Oc1ccc(F)cc1 | 20.6µM* | 6.6% | -2.1% | -1.4 | 23.0% | -1.0%
Cc1ccc(-c2cnc3c(Cl)c(C)nn3c2)cc1 | ? | 3.6% | 6.1% | -10.7 | ? | 10.3µM*
O=C(NCc1ccco1)c1cccc2c1C(=O)c1ccc(N3CCCC3)cc1S2(=O)=O | 4.1% | · | -0.9% | 4.4 | · | -0.4%
O=C(c1cnc(N2CCN(c3ccccn3)CC2)c2ccccc12)N1CCN(c2cccc(Cl)c2)CC1 | 27.9%[9.22 µM] | ? | 4.3% | 3.7 | 1.58µM* | ?
CCc1ccc(/C=C2\SC(=S)N(CCCC(=O)Nc3ccc(C(=O)O)cc3)C2=O)cc1 | 17.2% | 3.98µM* | ? | -11.5 | ? | -6.6%
CCOC(=O)[C@@H]1[C@H]2COc3ccccc3[C@@H]2N2C(=O)N(c3ccc(F)cc3)C(=O)[C@]12C | 6.4% | · | · | 10.8 | · | 1.4%
CCn1ccnc1CN1CCCC(CO)(Cc2cccc(OC)c2)C1 (stereo not drawn) | 4.4% | -30.0% | 0.6% | -8.3 | 10.3% | -1.9%
COC(=O)Cn1c(C(=O)N(C)C)cc2c1C[C@H]1CN(C(=O)c3ccccc3)[C@@](Cc3ccc(OC)cc3)(C(=O)OC)[C@@H]21 | · | 10.4% | · | · | -0.4% | ·
CC(Oc1ccccc1)C(=O)NNC(=O)c1ccccn1 (stereo not drawn) | 25.5% | 7.94µM* | ? | -20.1 | ? | ?
O=C(CCN1CCc2ccccc2CC1)c1ccc2c(c1)OCCO2 | 1.3µM* | 6.31µM* | ? | -5.4 | 3.98µM* | 13µM*
CCn1c2ccccc2c2cc(NC(=O)CNCc3ccccc3OC)ccc21 | 7.31µM* | -44.4% | ? | -16.3 | -20.1% | 7.31µM*
CCOc1cc(C(=S)N2CCOCC2)ccc1OC | 13µM* | -9.6% | -1.1% | -1.0 | -0.7% | 1.0%

Source: PubChem
